# Source: ChEMBL document CHEMBL2218924, “A broad activity screen in support of a chemogenomic map for kinase signalling research and drug discovery” (Biochem J, 2013)
# How the values were obtained:
# [1] = molecular target: T1, Ephrin type-B receptor 1 (Homo sapiens) (UniProt P54762); settings: at 10 µM
# T1 sequence (whole entry): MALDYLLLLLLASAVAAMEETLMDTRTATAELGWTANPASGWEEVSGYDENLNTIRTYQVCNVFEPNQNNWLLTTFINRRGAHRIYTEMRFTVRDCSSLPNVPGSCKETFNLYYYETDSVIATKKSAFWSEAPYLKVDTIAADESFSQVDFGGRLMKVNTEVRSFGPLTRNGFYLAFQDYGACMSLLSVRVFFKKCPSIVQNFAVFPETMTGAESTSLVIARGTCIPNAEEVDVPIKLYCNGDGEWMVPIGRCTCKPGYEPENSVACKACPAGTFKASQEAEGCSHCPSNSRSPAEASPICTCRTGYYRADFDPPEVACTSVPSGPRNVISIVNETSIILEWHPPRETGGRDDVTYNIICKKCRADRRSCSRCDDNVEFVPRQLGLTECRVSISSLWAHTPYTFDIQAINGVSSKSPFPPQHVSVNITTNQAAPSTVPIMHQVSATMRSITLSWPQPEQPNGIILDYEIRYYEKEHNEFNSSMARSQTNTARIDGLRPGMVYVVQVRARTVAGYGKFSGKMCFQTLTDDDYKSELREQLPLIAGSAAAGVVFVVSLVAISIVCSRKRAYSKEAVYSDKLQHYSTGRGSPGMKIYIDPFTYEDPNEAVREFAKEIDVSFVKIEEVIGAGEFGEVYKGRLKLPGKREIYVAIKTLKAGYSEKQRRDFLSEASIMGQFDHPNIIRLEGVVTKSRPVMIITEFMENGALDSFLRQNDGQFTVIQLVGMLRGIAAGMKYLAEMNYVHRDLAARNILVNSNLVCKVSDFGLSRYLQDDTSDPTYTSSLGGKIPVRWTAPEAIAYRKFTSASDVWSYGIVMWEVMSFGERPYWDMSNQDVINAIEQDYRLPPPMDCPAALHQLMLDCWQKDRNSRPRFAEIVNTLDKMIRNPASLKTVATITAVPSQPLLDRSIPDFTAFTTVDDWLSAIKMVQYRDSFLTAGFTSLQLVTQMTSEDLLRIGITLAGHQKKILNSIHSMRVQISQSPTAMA
# [2] = molecular target: T2, Ephrin type-B receptor 2 (Homo sapiens) (UniProt P29323); settings: at 1 µM
# T2 sequence (whole entry): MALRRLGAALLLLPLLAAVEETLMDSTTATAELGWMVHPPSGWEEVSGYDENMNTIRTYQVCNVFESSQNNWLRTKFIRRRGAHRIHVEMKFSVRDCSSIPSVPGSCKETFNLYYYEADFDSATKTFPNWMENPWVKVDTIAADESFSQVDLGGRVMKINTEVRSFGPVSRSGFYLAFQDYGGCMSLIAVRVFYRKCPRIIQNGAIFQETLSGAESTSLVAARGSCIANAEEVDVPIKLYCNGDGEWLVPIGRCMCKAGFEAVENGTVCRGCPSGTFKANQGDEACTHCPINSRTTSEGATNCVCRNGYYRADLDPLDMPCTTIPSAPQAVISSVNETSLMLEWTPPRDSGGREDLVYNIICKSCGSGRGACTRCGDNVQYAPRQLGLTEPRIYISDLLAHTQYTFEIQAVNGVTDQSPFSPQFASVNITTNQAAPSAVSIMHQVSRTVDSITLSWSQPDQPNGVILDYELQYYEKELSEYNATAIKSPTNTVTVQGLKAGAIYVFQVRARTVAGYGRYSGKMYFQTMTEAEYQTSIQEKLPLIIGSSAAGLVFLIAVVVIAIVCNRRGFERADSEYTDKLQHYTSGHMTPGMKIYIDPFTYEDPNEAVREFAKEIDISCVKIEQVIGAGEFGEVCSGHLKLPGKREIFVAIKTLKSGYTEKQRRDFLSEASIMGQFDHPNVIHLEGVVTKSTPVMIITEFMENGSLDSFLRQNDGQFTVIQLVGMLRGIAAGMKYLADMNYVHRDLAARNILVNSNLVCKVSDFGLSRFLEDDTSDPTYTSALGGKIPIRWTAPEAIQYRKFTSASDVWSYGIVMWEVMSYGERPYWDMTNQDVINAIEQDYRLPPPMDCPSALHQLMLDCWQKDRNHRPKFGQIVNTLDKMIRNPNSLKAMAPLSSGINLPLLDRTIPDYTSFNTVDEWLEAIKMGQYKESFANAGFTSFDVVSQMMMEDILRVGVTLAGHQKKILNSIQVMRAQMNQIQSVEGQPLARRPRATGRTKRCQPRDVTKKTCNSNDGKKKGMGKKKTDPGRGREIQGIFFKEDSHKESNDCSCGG
# [3] = molecular target: T2, Ephrin type-B receptor 2 (Homo sapiens); settings: at 10 µM
# [4] = molecular target: T3, Ephrin type-B receptor 3 (Homo sapiens) (UniProt P54753); settings: at 1 µM
# T3 sequence (whole entry): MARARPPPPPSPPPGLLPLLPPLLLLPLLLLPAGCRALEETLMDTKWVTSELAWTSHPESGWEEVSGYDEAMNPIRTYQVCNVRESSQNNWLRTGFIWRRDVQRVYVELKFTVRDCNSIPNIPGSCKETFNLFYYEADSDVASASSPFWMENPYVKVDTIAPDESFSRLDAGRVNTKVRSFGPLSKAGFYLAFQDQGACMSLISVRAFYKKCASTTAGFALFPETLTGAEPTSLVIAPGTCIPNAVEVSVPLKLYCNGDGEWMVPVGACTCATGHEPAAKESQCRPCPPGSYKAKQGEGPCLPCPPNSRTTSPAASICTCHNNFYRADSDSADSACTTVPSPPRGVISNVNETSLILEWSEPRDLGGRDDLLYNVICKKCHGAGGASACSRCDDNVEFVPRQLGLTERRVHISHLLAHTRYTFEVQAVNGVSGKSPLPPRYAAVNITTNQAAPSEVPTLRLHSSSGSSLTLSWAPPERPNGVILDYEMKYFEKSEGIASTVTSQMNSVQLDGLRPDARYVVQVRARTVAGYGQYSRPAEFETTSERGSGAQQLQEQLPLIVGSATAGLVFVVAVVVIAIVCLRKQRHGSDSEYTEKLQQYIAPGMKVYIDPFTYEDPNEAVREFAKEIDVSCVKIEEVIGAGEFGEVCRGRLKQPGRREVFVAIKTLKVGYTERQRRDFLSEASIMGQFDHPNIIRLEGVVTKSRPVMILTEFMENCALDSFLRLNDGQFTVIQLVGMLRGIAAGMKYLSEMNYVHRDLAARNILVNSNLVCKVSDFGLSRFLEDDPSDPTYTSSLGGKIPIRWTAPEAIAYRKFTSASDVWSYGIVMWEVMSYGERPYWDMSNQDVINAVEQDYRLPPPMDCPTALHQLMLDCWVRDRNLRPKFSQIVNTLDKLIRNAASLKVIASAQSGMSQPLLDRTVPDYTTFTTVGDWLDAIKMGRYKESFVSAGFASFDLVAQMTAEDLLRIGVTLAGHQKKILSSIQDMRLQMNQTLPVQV
# [5] = molecular target: T3, Ephrin type-B receptor 3 (Homo sapiens); settings: at 10 µM
# [6] = molecular target: T4, Ephrin type-B receptor 4 (Homo sapiens) (UniProt P54760); settings: at 1 µM
# T4 sequence (whole entry): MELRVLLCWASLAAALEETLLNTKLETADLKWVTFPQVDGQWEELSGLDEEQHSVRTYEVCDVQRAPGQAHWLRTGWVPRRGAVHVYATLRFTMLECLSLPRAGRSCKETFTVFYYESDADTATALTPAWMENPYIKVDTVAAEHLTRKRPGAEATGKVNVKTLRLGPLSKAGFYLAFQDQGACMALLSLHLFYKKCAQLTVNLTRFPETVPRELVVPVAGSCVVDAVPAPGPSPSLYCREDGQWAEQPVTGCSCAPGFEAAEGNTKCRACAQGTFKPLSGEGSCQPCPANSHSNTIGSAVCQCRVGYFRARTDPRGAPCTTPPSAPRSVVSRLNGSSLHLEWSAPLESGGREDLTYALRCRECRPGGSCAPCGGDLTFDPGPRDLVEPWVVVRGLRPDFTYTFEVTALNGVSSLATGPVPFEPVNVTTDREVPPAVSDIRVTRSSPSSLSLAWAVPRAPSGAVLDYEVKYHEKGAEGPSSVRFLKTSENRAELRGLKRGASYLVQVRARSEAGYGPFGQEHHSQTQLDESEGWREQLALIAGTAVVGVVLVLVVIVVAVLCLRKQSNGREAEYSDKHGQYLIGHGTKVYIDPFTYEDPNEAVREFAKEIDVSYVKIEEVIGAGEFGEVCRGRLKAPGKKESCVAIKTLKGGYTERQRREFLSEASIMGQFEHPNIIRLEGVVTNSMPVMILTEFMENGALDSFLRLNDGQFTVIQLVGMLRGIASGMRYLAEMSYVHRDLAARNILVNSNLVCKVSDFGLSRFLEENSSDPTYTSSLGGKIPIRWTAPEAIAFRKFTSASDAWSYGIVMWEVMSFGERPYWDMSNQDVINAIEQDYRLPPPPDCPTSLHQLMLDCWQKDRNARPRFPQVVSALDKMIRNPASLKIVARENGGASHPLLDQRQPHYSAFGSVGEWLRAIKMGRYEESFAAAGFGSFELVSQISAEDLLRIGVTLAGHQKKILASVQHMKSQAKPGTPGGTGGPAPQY
# [7] = molecular target: T4, Ephrin type-B receptor 4 (Homo sapiens); settings: at 10 µM
# [8] = molecular target: Receptor tyrosine-protein kinase erbB-4 (Homo sapiens) (UniProt Q15303); settings: at 1 µM
# Sequence of Receptor tyrosine-protein kinase erbB-4 (Homo sapiens) (Q15303 whole entry): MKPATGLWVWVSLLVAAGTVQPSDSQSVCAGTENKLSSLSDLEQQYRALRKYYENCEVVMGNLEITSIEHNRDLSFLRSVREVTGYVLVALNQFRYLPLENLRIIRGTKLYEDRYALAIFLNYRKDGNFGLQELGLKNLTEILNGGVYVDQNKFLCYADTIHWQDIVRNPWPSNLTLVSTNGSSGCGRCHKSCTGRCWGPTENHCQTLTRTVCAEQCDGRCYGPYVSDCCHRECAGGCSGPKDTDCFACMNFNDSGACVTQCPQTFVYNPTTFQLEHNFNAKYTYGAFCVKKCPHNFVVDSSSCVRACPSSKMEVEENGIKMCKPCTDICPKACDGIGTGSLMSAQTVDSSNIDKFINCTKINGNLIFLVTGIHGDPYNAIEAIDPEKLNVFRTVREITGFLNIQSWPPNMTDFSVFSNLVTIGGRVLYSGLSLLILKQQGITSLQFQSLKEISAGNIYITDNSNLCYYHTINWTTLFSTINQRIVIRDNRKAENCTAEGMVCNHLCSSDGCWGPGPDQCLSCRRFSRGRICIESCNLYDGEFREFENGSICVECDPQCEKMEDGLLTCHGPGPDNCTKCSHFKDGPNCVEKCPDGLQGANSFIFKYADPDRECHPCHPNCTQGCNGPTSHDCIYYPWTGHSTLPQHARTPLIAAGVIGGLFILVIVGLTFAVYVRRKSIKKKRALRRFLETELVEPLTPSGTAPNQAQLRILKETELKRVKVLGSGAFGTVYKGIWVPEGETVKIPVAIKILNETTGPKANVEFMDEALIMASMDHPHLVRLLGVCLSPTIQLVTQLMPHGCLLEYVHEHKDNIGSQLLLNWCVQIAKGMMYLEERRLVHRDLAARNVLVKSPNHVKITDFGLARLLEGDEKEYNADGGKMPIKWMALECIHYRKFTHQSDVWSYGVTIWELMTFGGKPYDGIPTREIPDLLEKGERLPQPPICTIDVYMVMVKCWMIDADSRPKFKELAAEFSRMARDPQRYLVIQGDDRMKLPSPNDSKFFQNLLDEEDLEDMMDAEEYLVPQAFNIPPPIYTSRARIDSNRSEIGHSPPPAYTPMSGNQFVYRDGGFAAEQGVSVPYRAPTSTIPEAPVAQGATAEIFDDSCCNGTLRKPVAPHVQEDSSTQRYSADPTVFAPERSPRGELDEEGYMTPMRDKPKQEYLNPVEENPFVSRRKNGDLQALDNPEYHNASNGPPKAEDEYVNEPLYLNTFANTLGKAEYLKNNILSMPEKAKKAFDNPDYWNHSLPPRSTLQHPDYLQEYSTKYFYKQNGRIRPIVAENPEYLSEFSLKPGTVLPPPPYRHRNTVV
# [9] = molecular target: Receptor tyrosine-protein kinase erbB-4 (Homo sapiens) (UniProt Q15303); settings: at 10 µM
# [10] = molecular target: Focal adhesion kinase 1 (Homo sapiens) (UniProt Q05397); settings: at 1 µM
# Sequence of Focal adhesion kinase 1 (Homo sapiens) (Q05397 2-1052 limits assumed): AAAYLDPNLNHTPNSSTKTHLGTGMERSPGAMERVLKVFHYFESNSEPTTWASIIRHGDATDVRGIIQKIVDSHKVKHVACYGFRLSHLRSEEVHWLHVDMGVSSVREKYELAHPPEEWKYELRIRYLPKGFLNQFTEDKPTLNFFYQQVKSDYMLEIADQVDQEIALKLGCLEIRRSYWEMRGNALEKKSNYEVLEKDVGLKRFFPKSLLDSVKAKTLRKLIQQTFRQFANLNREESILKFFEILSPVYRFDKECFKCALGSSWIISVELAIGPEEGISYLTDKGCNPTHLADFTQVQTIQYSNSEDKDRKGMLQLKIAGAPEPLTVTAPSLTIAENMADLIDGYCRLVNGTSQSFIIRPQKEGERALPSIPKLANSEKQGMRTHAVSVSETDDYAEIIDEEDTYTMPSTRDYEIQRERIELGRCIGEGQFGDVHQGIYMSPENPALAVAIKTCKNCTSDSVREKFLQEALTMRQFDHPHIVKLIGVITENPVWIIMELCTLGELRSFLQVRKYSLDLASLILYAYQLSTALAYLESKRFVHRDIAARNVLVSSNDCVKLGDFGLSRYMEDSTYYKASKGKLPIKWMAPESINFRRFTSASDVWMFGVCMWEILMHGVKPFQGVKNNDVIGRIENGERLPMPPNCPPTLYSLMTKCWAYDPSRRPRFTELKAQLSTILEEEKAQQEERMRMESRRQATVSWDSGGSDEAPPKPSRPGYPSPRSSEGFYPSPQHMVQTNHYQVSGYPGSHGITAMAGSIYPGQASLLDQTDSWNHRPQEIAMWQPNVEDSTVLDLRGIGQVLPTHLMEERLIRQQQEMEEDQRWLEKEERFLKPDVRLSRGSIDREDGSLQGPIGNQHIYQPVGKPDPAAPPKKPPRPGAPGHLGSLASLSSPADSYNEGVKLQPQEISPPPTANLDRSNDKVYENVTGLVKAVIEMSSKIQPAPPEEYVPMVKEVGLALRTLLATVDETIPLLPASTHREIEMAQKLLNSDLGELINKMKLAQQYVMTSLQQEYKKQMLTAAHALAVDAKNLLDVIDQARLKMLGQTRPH
Structure (SMILES),residual activity [1] [%],residual activity [2] [%],residual activity [3] [%],residual activity [4],residual activity [5] [%],residual activity [6] [%],residual activity [7] [%],residual activity [8] [%],residual activity [9] [%],residual activity [10] [%]
O=[N+]([O-])c1ccc(-c2nc(-c3ccc(F)cc3)c(-c3ccncc3)[nH]2)cc1,94,111,109,126% (inactive),82,89,76,76,75,107
O=c1cc(-c2cccc3c2Sc2ccccc2S3)oc(N2CCOCC2)c1,92,112,126,119% (inactive),121,113,118,105,92,109
Cn1nc2c3c(cccc31)C(=O)c1ccccc1-2,77,108,109,104% (inactive),–,87,83,93,90,95
CO[C@@H]1[C@H](N(C)C(=O)c2ccccc2)C[C@H]2O[C@]1(C)n1c3ccccc3c3c4c(c5c6ccccc6n2c5c31)C(=O)NC4,–,111,222,119% (inactive),130,107,372,67,–,90
COc1ccc(S(=O)(=O)N(CCO)c2ccccc2CN(C)C/C=C/c2ccc(Cl)cc2)cc1,90,115,120,112% (inactive),107,86,79,110,77,93
